# Data: PubChem BioAssay (EPA / NIEHS)
# Calls of active or inactive are those of the source. The calls were made as follows: active = hit-call score of the fitted dose curve at least 0.9, where 1 is the maximum; inactive = score below 0.9.
# Read-out: ABC Transporter (ABCB11), ABCB11 (gene 8647)
# Assay: LTEA_HepaRG_ABCB11: Life Technologies and Expression Analysis (LTEA) Assay for ABC Transporter (ABCB11) using HepaRG (AID 2283463)
# Details: mRNA level, 48 h; actives raise or lower the signal
# Description: LTEA_HepaRG is a cell based, multiplexed-readout assay that uses HepaRG, a human liver cell line, with measurements taken at 48 hours after chemical dosing on a 96-well plate.LTEA_HepaRG_ABCB11 is one of 102 assay component(s) measured in the LTEA HepaRG cell culture assay. It is a marker of Steatosis/NR mediated transport.Data from the assay component LTEA_HepaRG_ABCB11 was analyzed into 1 endpoint. This assay endpoint, LTEA_HepaRG_ABCB11, was analyzed with bidirectional fitting relative to DMSO as the negative control and baseline of activity. Using a type of inducible reporter, measures of mRNA induction for gain or loss-of-signal activity can be used to understand regulation of transcription factor activity. To generalize the intended target to other relatable targets, this assay endpoint is annotated to the transporter intended target family, where the subfamily is ABC transporter.
# A total of 1060 chemcials from the ToxCast library were tested in eight-point concentration-response experiments. Cell culture and cytotoxicity assays were conducted at Thermo Fisher Scientific's Custom Services facility (Madison, WI). A single lot of human HepaRG cells (Thermo Fisher Scientific, Frederick, MD) was used for the cell culture experiments. 96-well format collagen type I coated plates of human HepaRG cells were prepared using established methods. Briefly, cryopreserved HepaRG cells were thawed, plated at a density of approximately 100,000 cells/well in HepaRG Thaw, Plate, and General Purpose media (HPRG770, Thermo Fisher Scientific), and incubated for 48 hours. 0.5% DMSO was selected as vehicle control to balance the requisite need of DMSO in HepaRG cultures to maintain differentiation (for example, baseline metabolism, proportions of hepatocytes vs. cholangiocytes), while enabling further hepatic receptor pathway activation (for example, PXR and CAR) in response to chemical exposure. 48 hours after plating, the culture medium was replaced with HepaRG Serum-Free Incudtion Media. Cells were exposed to each test chemical in duplicate and maintained in CO2 incubators for another 48 hours. Chemical plates were thawed to room temperature and 200x concentrations of treatment groups were prepared. 8-point conentration-reponse curves were made with the highest exposure at 100 uM, followed by half-log dilutions, all in 0.5% DMSO. Each test plate contained variouse controls, induction positive controls (1mM phenobarbital), cytotoxicity positive controls ([…] aflatoxin B1), vehicle controls (0.5% DMSO), and total lysis controls (0.5% DMSO). Cell morphology images were taken using an Essen IncuCyte FLR automated microscope, with six 96-well plates imaged in about 24 minutes. Images were captured and exported and JPEG files. Spent culture media was transfered to black-well plates for the LDH assay, and remaining media was sorted at -80 C for later use. Cells were treated with RLT buffer and frozen until shipped for gene expression analysis. Total RNA was isolated from the cell suspension in 75 uL of Buffer RLT (Qiagen, Germantown, MD 20874) by Quintiles/Expression Analysis (Durham, NC) using a custom isolation procedure. Total RNA from each plate well was transferred to a preamplification plate. Fluidigm's 96.96 Dynamic ArrayTM (Fluidigm, Amsterdam, the Netherlands) technology was used for gene expression analyses by quantitative reverse transcription polymerase chain reaction (qRT-PCR, performed by Quintiles/Expression Analysis, Durham, NC)89. Standard TaqManTM Assays (Applied Biosystems/ThermoFisher Scientific, Foster City, CA) were used to assess the expression of 93 genes selected based on their selectivity and sensitivity to important hepatic receptors known to be modulated by environmental chemicals; importance in human hepatocyte functionality; and hepatotoxicity. […]
Compound,outcome,AC50
CCCCC(CC)COC(=O)CCCCC(=O)OCC(CC)CCCC (stereo not given),inactive,
CCN(CC)CCNc1ccc(CNC=O)c2sc3ccc(OC)cc3c(=O)c12,,11.4 µM (active)
c1ccc2c(c1)Cc1ccccc1-2,inactive,
CCCCCCCCC(=O)O,inactive,
CCc1nn(C2CCCCC2)c2cc(C3(C#N)CCC(C(=O)O)CC3)ccc12 (stereo not given),,82.8 µM (active)
OC1CCC(C2CCCCC2)CC1 (stereo not given),inactive,
CCCCC(CC)COC(=O)CCCCC(=O)OCc1ccccc1 (stereo not given),inactive,
C#C[C@]1(O)CC[C@H]2[C@@H]3CCC4=CC(=O)CC[C@@H]4[C@H]3CC[C@@]21C,,0.24 µM (active)
CN1CCC[C@H]1c1cccnc1,inactive,
Cc1cc(CCN2CCN(c3nsc4ccccc34)CC2)cc2c1NC(=O)CC2(C)C,,74.7 µM (active)
Nc1cccc2c(N)cccc12,,50 µM (active)
CC(C)(C)c1cc(C(C)(C)C)c(O)c(C(C)(C)C)c1,inactive,
N#C[C@@H]1CC(F)(F)CN1C(=O)CNC1CC2CCC(C1)N2c1ncccn1 (stereo not given in full),inactive,
NC(=O)N1C(=O)C(C(=O)c2cc(Cl)cs2)c2cc(F)c(Cl)cc21 (stereo not given),,15.6 µM (active)
c1ccc2c(c1)ccc1ccccc12,inactive,
NC(=O)N(O)[C@@H]1C=C[C@H](Oc2cccc(Oc3ccc(F)cc3)c2)C1,,68 µM (active)
CC(C)(C)CC(C)(C)c1ccc(O)c(-n2nc3ccccc3n2)c1,inactive,
CCCCCCCCCCCCCCCS(=O)(=O)Oc1ccccc1,inactive,
OCCC(F)(F)C(F)(F)C(F)(F)C(F)(F)C(F)(F)C(F)(F)F,inactive,
COc1ccc([N+](=O)[O-])cc1N,inactive,

Compound,outcome,AC50
CCc1ccc(CCOc2ccc(CC3SC(=O)NC3=O)cc2)nc1 (stereo not given),,76.8 µM (active)
OCCC(F)(F)C(F)(F)C(F)(F)C(F)(F)C(F)(F)C(F)(F)C(F)(F)C(F)(F)F,inactive,
C=C(C)C(=O)OCCC(F)(F)C(F)(F)C(F)(F)C(F)(F)C(F)(F)C(F)(F)F,inactive,
CCCCOCCO,inactive,
CC[C@H](C)[C@@H](C(=O)O)n1sc2ccccc2c1=O,inactive,
C[C@@H]1C[C@H]2[C@@H]3CCC4=CC(=O)C=C[C@]4(C)[C@@]3(F)[C@@H](O)C[C@]2(C)[C@@]1(O)C(=O)COP(=O)(O)O,inactive,
CCCOc1sc(C(=O)N2CCC(c3cc(CN)ccc3F)CC2)c(C)c1Br,inactive,
CC#C[C@]1(O)CC[C@H]2[C@@H]3CCC4=CC(=O)CCC4=C3[C@@H](c3ccc(N(C)C)cc3)C[C@@]21C,,24.7 µM (active)
O=C(OCCOCCOC(=O)c1ccccc1)c1ccccc1,inactive,
CN(C)C=O,inactive,
O=[N+]([O-])c1ccc(O)cc1,inactive,
CCC(C)(C)C1CCC(O)CC1 (stereo not given),inactive,
CCCCCCCCOC(=O)CCCCCCCCC(=O)OCCCCCCCC,inactive,
CC(=O)CC(C)(C)O,inactive,
Oc1cccc(O)c1,inactive,
CCOC(=O)CC(O)(CC(=O)OCC)C(=O)OCC,inactive,
CCCCCCCC(=O)O,inactive,
c1ccc2cc3c(ccc4ccccc43)cc2c1,,14.6 µM (active)
CCC(=C(c1ccc(O)cc1)c1ccc(OCCN(C)C)cc1)c1ccccc1,inactive,
Cc1cc(C)c(O)c(C)c1,inactive,
